Measurements reported in the supplement of paper PMC6992640.

tested on: UCD52 (cells of a triple-negative basal-like breast cancer xenograft); assay: cell viability of combination (% of vehicle); higher = less cytotoxic; conditions: 1 µM; 72 h; partner dose: 10 nM
Experimental: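 PDX cells were treated for 72 h with each drug at 1 µM plus afatinib (10 nM; 1 µM for WHIM30). Luciferase viability is expressed as percent of vehicle.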

SMILES	cell viability of combination
CCCSc1nc(NC2CC2c2ccc(F)c(F)c2)c2nnn(C3CC(OCCO)C(O)C3O)c2n1 (stereo not given) [Ticagrelor] + CN(C)C/C=C/C(=O)Nc1cc2c(Nc3ccc(F)c(Cl)c3)ncnc2cc1O[C@H]1CCOC1 [Afatinib]	72.2
CN(C(=O)CN(CCO)CC(=O)N(C)C(C)(C)Cc1ccccc1)C(C)(C)Cc1ccccc1 [Oxethazaine] + CN(C)C/C=C/C(=O)Nc1cc2c(Nc3ccc(F)c(Cl)c3)ncnc2cc1O[C@H]1CCOC1 [Afatinib]	62.9
Cl.Fc1ccc(C2CCNCC2COc2ccc3c(c2)OCO3)cc1 (stereo not given) [Paroxetine HCl] + CN(C)C/C=C/C(=O)Nc1cc2c(Nc3ccc(F)c(Cl)c3)ncnc2cc1O[C@H]1CCOC1 [Afatinib]	60.4
CNC(=O)c1cc(Oc2ccc(NC(=O)Nc3ccc(Cl)c(C(F)(F)F)c3)cc2)ccn1.Cc1ccc(S(=O)(=O)O)cc1 [Sorafenib Tosylate] + CN(C)C/C=C/C(=O)Nc1cc2c(Nc3ccc(F)c(Cl)c3)ncnc2cc1O[C@H]1CCOC1 [Afatinib]	42.3
Cc1nc(Nc2ncc(C(=O)Nc3c(C)cccc3Cl)s2)cc(N2CCN(CCO)CC2)n1 + CN(C)C/C=C/C(=O)Nc1cc2c(Nc3ccc(F)c(Cl)c3)ncnc2cc1O[C@H]1CCOC1 [Afatinib]	27.6
O=C1C=CC=CC1=C1NC(=C2C=CC=CC2=O)N(c2ccc(C(=O)O)cc2)N1 [Deferasirox] + CN(C)C/C=C/C(=O)Nc1cc2c(Nc3ccc(F)c(Cl)c3)ncnc2cc1O[C@H]1CCOC1 [Afatinib]	68.2
COc1cc(C(=O)NS(=O)(=O)c2ccccc2C)ccc1Cc1cn(C)c2ccc(NC(=O)OC3CCCC3)cc12 [Zafirlukast] + CN(C)C/C=C/C(=O)Nc1cc2c(Nc3ccc(F)c(Cl)c3)ncnc2cc1O[C@H]1CCOC1 [Afatinib]	71.6
CCC(NC(=O)C(C)NC)C(=O)N1CC(O)CC1Cc1c(-c2[nH]c3cc(F)ccc3c2CC2CC(O)CN2C(=O)C(CC)NC(=O)C(C)NC)[nH]c2cc(F)ccc12 (stereo not given) + CN(C)C/C=C/C(=O)Nc1cc2c(Nc3ccc(F)c(Cl)c3)ncnc2cc1O[C@H]1CCOC1 [Afatinib]	53.5
Cl.Cl.O=C1c2c(O)ccc(O)c2C(=O)c2c(NCCNCCO)ccc(NCCNCCO)c21 [Mitoxantrone HCl] + CN(C)C/C=C/C(=O)Nc1cc2c(Nc3ccc(F)c(Cl)c3)ncnc2cc1O[C@H]1CCOC1 [Afatinib]	32.2
COc1cc2c(Nc3ccc(Br)cc3F)ncnc2cc1OCC1CCN(C)CC1 [Vandetanib (ZD6474)] + CN(C)C/C=C/C(=O)Nc1cc2c(Nc3ccc(F)c(Cl)c3)ncnc2cc1O[C@H]1CCOC1 [Afatinib]	36.2
CCN(CC)CCCC(C)Nc1ccnc2cc(Cl)ccc12.O=P(O)(O)O.O=P(O)(O)O (stereo not given) [Chloroquine diphosphate] + CN(C)C/C=C/C(=O)Nc1cc2c(Nc3ccc(F)c(Cl)c3)ncnc2cc1O[C@H]1CCOC1 [Afatinib]	48.5
CCc1oc2ccccc2c1C(=O)c1cc(Br)c(O)c(Br)c1 [Benzbromarone] + CN(C)C/C=C/C(=O)Nc1cc2c(Nc3ccc(F)c(Cl)c3)ncnc2cc1O[C@H]1CCOC1 [Afatinib]	77.2
CNC(=O)c1cc(Oc2ccc(NC(=O)Nc3ccc(Cl)c(C(F)(F)F)c3)c(F)c2)ccn1.Cl [Regorafenib hydrochloride] + CN(C)C/C=C/C(=O)Nc1cc2c(Nc3ccc(F)c(Cl)c3)ncnc2cc1O[C@H]1CCOC1 [Afatinib]	53.3
CCCCc1oc2ccccc2c1C(=O)c1cc(I)c(OCCN(CC)CC)c(I)c1.Cl [Amiodarone HCl] + CN(C)C/C=C/C(=O)Nc1cc2c(Nc3ccc(F)c(Cl)c3)ncnc2cc1O[C@H]1CCOC1 [Afatinib]	66.3
C=C(c1ccc(C(=O)O)cc1)c1cc2c(cc1C)C(C)(C)CCC2(C)C [Bexarotene] + CN(C)C/C=C/C(=O)Nc1cc2c(Nc3ccc(F)c(Cl)c3)ncnc2cc1O[C@H]1CCOC1 [Afatinib]	82.4
CCCCCOc1ccc(-c2ccc(-c3ccc(C(=O)N[C@H]4C[C@@H](O)[C@@H](O)NC(=O)[C@@H]5[C@@H](O)[C@@H](C)CN5C(=O)[C@H]([C@@H](C)O)NC(=O)[C@H]([C@H](O)[C@@H](O)c5ccc(O)cc5)NC(=O)[C@@H]5C[C@@H](O)CN5C(=O)[C@H]([C@@H](C)O)NC4=O)cc3)cc2)cc1 [Anidulafungin] + CN(C)C/C=C/C(=O)Nc1cc2c(Nc3ccc(F)c(Cl)c3)ncnc2cc1O[C@H]1CCOC1 [Afatinib]	68.6
CC(C)CC(NC(=O)C(CCc1ccccc1)NC(=O)CN1CCOCC1)C(=O)NC(Cc1ccccc1)C(=O)NC(CC(C)C)C(=O)C1(C)CO1 (stereo not given) [Carfilzomib (PR-171)] + CN(C)C/C=C/C(=O)Nc1cc2c(Nc3ccc(F)c(Cl)c3)ncnc2cc1O[C@H]1CCOC1 [Afatinib]	13.1
C#Cc1cccc(Nc2ncnc3cc(OCCOC)c(OCCOC)cc23)c1.Cl [Erlotinib Hydrochloride] + CN(C)C/C=C/C(=O)Nc1cc2c(Nc3ccc(F)c(Cl)c3)ncnc2cc1O[C@H]1CCOC1 [Afatinib]	54.5
CNCCC(Oc1ccc(C(F)(F)F)cc1)c1ccccc1.Cl (stereo not given) [Fluoxetine HCl] + CN(C)C/C=C/C(=O)Nc1cc2c(Nc3ccc(F)c(Cl)c3)ncnc2cc1O[C@H]1CCOC1 [Afatinib]	59.1
CC(O)C(=O)O.CCOc1ccc2nc3cc(N)ccc3c(N)c2c1.O [Ethacridine lactate monohydrate] + CN(C)C/C=C/C(=O)Nc1cc2c(Nc3ccc(F)c(Cl)c3)ncnc2cc1O[C@H]1CCOC1 [Afatinib]	70.5

SMILES	cell viability of combination
CCC(=C(c1ccccc1)c1ccc(OCCN(C)C)cc1)c1ccccc1.O=C(O)CC(O)(CC(=O)O)C(=O)O [Tamoxifen Citrate] + CN(C)C/C=C/C(=O)Nc1cc2c(Nc3ccc(F)c(Cl)c3)ncnc2cc1O[C@H]1CCOC1 [Afatinib]	69.5
Nc1ccc2cc3ccc([NH3+])cc3nc2c1.Nc1ccc2cc3ccc([NH3+])cc3nc2c1.O=S(=O)([O-])[O-] [Proflavine Hemisulfate] + CN(C)C/C=C/C(=O)Nc1cc2c(Nc3ccc(F)c(Cl)c3)ncnc2cc1O[C@H]1CCOC1 [Afatinib]	116
Br.Cc1ccc(Sc2ccccc2N2CCNCC2)c(C)c1 + CN(C)C/C=C/C(=O)Nc1cc2c(Nc3ccc(F)c(Cl)c3)ncnc2cc1O[C@H]1CCOC1 [Afatinib]	55.4
COC(=O)C1=C(C)NC(C)=C(C(=O)OC2CCCN(Cc3ccccc3)C2)C1c1cccc([N+](=O)[O-])c1.Cl (stereo not given) [Benidipine HCl] + CN(C)C/C=C/C(=O)Nc1cc2c(Nc3ccc(F)c(Cl)c3)ncnc2cc1O[C@H]1CCOC1 [Afatinib]	79.2
CC[C@H](C)[C@H]1O[C@]2(CC[C@@H]1C)C[C@@H]1C[C@@H](C/C=C(\C)[C@@H](O[C@H]3C[C@H](OC)[C@@H](O[C@H]4C[C@H](OC)[C@@H](O)[C@H](C)O4)[C@H](C)O3)[C@@H](C)/C=C/C=C3\CO[C@@H]4[C@H](O)C(C)=C[C@@H](C(=O)O1)[C@]34O)O2 [Ivermectin] + CN(C)C/C=C/C(=O)Nc1cc2c(Nc3ccc(F)c(Cl)c3)ncnc2cc1O[C@H]1CCOC1 [Afatinib]	45.8
C1=C\COCc2cc(ccc2OCCN2CCCC2)Nc2nccc(n2)-c2cccc(c2)COC/1 [Pacritinib] + CN(C)C/C=C/C(=O)Nc1cc2c(Nc3ccc(F)c(Cl)c3)ncnc2cc1O[C@H]1CCOC1 [Afatinib]	47.9
CC1(COc2ccc3c(c2)ncn3-c2ccc3cccc(N4CCC(N)CC4)c3n2)COC1 + CN(C)C/C=C/C(=O)Nc1cc2c(Nc3ccc(F)c(Cl)c3)ncnc2cc1O[C@H]1CCOC1 [Afatinib]	108
CC(CCC(=O)O)C1CCC2C3CCC4CC(O)CCC4(C)C3CCC12C (stereo not given) [Lithocholic Acid] + CN(C)C/C=C/C(=O)Nc1cc2c(Nc3ccc(F)c(Cl)c3)ncnc2cc1O[C@H]1CCOC1 [Afatinib]	52.6
[O-]n1ccccc1=S.[O-]n1ccccc1=S.[Zn+2] [Zinc Pyrithione] + CN(C)C/C=C/C(=O)Nc1cc2c(Nc3ccc(F)c(Cl)c3)ncnc2cc1O[C@H]1CCOC1 [Afatinib]	56
Cc1c(C(=O)NN2CCCCC2)nn(-c2ccc(Cl)cc2Cl)c1-c1ccc(Cl)cc1 [Rimonabant] + CN(C)C/C=C/C(=O)Nc1cc2c(Nc3ccc(F)c(Cl)c3)ncnc2cc1O[C@H]1CCOC1 [Afatinib]	75
C=CC(=O)Nc1cc(Nc2nccc(-c3cn(C)c4ccccc34)n2)c(OC)cc1N(C)CCN(C)C + CN(C)C/C=C/C(=O)Nc1cc2c(Nc3ccc(F)c(Cl)c3)ncnc2cc1O[C@H]1CCOC1 [Afatinib]	50.2
Nc1ccn(C2OC(CO)C(O)C2O)c(=O)n1 (stereo not given) [Cytarabine] + CN(C)C/C=C/C(=O)Nc1cc2c(Nc3ccc(F)c(Cl)c3)ncnc2cc1O[C@H]1CCOC1 [Afatinib]	65.7
CS(=O)(=O)O.Cc1c(O)cccc1C(=O)NC(CSc1ccccc1)C(O)CN1CC2CCCCC2CC1C(=O)NC(C)(C)C (stereo not given) [Nelfinavir Mesylate] + CN(C)C/C=C/C(=O)Nc1cc2c(Nc3ccc(F)c(Cl)c3)ncnc2cc1O[C@H]1CCOC1 [Afatinib]	47.9
Oc1c(Cl)cc(Cl)c2cccnc12 [Chloroxine] + CN(C)C/C=C/C(=O)Nc1cc2c(Nc3ccc(F)c(Cl)c3)ncnc2cc1O[C@H]1CCOC1 [Afatinib]	75.4
COc1ccc(CN2CCN(C(c3ccc(F)cc3)c3ccc(F)cc3)CC2)c(OC)c1OC.Cl.Cl [Lomerizine HCl] + CN(C)C/C=C/C(=O)Nc1cc2c(Nc3ccc(F)c(Cl)c3)ncnc2cc1O[C@H]1CCOC1 [Afatinib]	68.9
Cl.Cl.Fc1ccc(C(c2ccc(F)cc2)N2CCN(CC=Cc3ccccc3)CC2)cc1 [Flunarizine 2HCl] + CN(C)C/C=C/C(=O)Nc1cc2c(Nc3ccc(F)c(Cl)c3)ncnc2cc1O[C@H]1CCOC1 [Afatinib]	77
COc1cc(Nc2c(C#N)cnc3cc(OCCCN4CCN(C)CC4)c(OC)cc23)c(Cl)cc1Cl [Bosutinib (SKI-606)] + CN(C)C/C=C/C(=O)Nc1cc2c(Nc3ccc(F)c(Cl)c3)ncnc2cc1O[C@H]1CCOC1 [Afatinib]	25.9
CCc1cnn2c(NCc3ccc[n+]([O-])c3)cc(N3CCCCC3CCO)nc12 (stereo not given) + CN(C)C/C=C/C(=O)Nc1cc2c(Nc3ccc(F)c(Cl)c3)ncnc2cc1O[C@H]1CCOC1 [Afatinib]	21.4
CCOc1nc2cccc(C(=O)OC(C)OC(=O)OC3CCCCC3)c2n1Cc1ccc(-c2ccccc2-c2nn[nH]n2)cc1 (stereo not given) [Candesartan Cilexetil] + CN(C)C/C=C/C(=O)Nc1cc2c(Nc3ccc(F)c(Cl)c3)ncnc2cc1O[C@H]1CCOC1 [Afatinib]	74.5
Cc1cn(-c2cc(NC(=O)c3ccc(C)c(Nc4nccc(-c5cccnc5)n4)c3)cc(C(F)(F)F)c2)cn1 [Nilotinib(AMN-107)] + CN(C)C/C=C/C(=O)Nc1cc2c(Nc3ccc(F)c(Cl)c3)ncnc2cc1O[C@H]1CCOC1 [Afatinib]	56.1
